# Compound activity (PubChem)
# In the library only some 2.5% were active in any assay of this set; here they are far more common.
# PKA-R2B activ: activators of human PKA-R2B complex; PKA-R2B holoenzyme dissociation, Cy5-IP20 fluorescence polarization; R2B truncated from residue 108, S112A mutant; 0% DMSO only, 100% 113 µM cGMP; P22694+P31323; activation, % at 11.4 µM; 0.079% of 340,000 active; AID 504700;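 active = activation above a cutoff set at the mean over all compounds plus 3 SD, cut at about 18% in these data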;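 note: higher means more holoenzyme dissociation and a rise in polarization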
# TMEM16A inh: inhibitors of mouse TMEM16A calcium-activated chloride channel. HEK293 TMEM16A/YFP iodide influx fluorescence, ionomycin. normalized B-score (activity score, 25-100; higher = stronger inhibition) at 10 µM. 1.2% of 310,000 active. AID 588511;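 active = ratio plate-corrected score three or more library SD toward inhibition, starting fluorescence score within five deviations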;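 note: score derived from kinetic fluorescence span divided by baseline fluorescence per well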
# Target sequence (Q8BHY3 whole entry, looked up): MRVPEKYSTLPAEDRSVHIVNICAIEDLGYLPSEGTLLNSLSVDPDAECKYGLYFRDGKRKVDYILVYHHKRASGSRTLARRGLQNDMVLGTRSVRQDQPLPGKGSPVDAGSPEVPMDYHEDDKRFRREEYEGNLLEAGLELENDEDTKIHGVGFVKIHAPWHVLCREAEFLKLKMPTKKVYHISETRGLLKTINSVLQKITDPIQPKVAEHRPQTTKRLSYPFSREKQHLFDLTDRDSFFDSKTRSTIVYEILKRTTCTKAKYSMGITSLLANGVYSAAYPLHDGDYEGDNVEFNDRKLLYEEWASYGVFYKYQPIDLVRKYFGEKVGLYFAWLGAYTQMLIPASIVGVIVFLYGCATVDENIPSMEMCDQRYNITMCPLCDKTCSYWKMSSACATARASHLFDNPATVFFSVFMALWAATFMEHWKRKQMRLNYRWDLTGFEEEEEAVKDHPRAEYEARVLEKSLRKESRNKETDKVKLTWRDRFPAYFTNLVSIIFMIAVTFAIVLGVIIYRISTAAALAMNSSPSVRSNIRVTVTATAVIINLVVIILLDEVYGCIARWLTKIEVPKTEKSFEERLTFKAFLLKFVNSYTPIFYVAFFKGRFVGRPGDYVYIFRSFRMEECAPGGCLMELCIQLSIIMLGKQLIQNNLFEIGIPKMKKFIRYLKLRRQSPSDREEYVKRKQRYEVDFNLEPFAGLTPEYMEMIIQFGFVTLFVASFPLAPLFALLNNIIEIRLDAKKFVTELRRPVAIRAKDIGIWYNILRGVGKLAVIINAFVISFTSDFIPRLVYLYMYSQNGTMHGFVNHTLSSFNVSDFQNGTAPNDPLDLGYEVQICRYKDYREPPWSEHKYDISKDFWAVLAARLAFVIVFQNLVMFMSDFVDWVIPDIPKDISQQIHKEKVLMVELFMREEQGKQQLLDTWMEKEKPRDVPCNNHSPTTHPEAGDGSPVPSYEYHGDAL
# CHT PAM: allosterically activates the human high affinity choline transporter | Q9GZV3 | CHT-expressing cells, membrane potential dye, choline EC20; hits give high values; LV-AA mutant CHT in HEK293 cells | B-score at 10 µM | 0.49% of 310,000 active | AID 488977;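 active = initial fluorescence not abnormally high and integrated response B-score, plate-corrected, over 3 SD above library mean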
# TMEM16A act: activates or potentiates the mouse TMEM16A chloride channel | Q8BHY3 | HEK293 TMEM16A/YFP-H148Q/I152L, iodide quench fluorescence; hits give low values | B-score at 10 µM | 0.3% of 340,000 active | AID 623877;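 active = fluorescence-ratio B-score plate-corrected deviation score at least 3 library SD below zero, with starting fluorescence score within 5 deviations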;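 note: channel opened by trigger with iodide after compound preincubation; score built on the fluorescence ratio of max minus min over baseline; more negative score means more quench and so TMEM16A activation or potentiation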
# PKA-R1A act: activates the PKA-R1A holoenzyme complex | 0.083% of 340,000 active | PKA-R1A dissociation, Cy5-IP20 fluorescence polarization; scaled: DMSO 0%, 113 µM cGMP 100% | activation, % at 11.4 µM | P00514+P68181;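 active = percent activation above the mean of all tested compounds plus 3 SD, cut at about 19% in these data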;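 note: higher means more PKAc released from R1A so a rise in polarization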
# CHT inh: inhibitors of human choline transporter CHT. AID 488975. B-score at 10 µM. CHT-expressing cells, membrane potential dye, choline response; hits give low values. 0.86% of 310,000 active. Q9GZV3;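 active = B-score over 3 SD under the library average, and starting fluorescence ratio not unusually high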;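 note: choline stimulus applied at its EC90 after an EC20 pre-addition; B-score computed on integrated fluorescence ratio after choline addition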
# Active calls of the source: *; i = inactive; · = not tested or not shown.
SMILES,PKA-R2B activ,TMEM16A inh,CHT PAM,TMEM16A act,PKA-R1A act,CHT inh
O=C(NCCCn1ccnc1)c1cc(-c2cccc(O)c2)on1,4.8,i,i,i,-11.3,i
COC(=O)c1ccc(CNC(=O)COC(=O)c2cc(Cl)ccc2O)cc1,-0.6,·,·,i,3.5,·
Cn1c(Sc2ccc(Br)cc2)c(C=O)c2ccccc21,-7.5,100*,i,i,-3.8,i
CC1CCN(C(=O)CNC(=O)Cc2ccccc2)CC1,-5.0,i,i,i,-1.5,i
Fc1ccc(Cn2cnc3ccccc32)cc1,-4.7,i,i,i,-4.6,i
CC(=O)c1ccc(S(=O)(=O)N2CCC(NC(=O)Nc3cccc(F)c3)CC2)cc1,-5.8,i,i,-7.89*,-6.2,i
CC(=O)NNC(=O)CCn1nnc(-c2ccc(Cl)cc2)n1,-14.8,i,i,i,-6.0,i
N/C(=N\OC(=O)c1cc(Cl)ccc1Cl)c1ccncc1,-0.2,i,i,-10.4*,4.3,i
O=C(OCC(=O)N1CCCc2ccccc21)c1ccc(Cl)nc1,-6.8,i,i,i,-5.7,i
O=C(NCCCCc1ccccc1)C1CC(c2cc(C(F)(F)F)cc(C(F)(F)F)c2)=NO1 (centres undefined),-0.8,i,i,i,0.2,i
Cc1nc(N2CCN(Cc3ccccc3)CC2)nc2c1C(=O)CC(C)C2 (centres undefined),-2.8,i,i,i,2.5,i
CCOc1ccc(NC(=O)c2ccccc2NS(=O)(=O)c2ccc(F)cc2)c([N+](=O)[O-])c1,-6.4,25*,i,i,10.2,i
COC(=O)C1=C(N)Oc2cc(C)n(Cc3ccncc3)c(=O)c2C1c1cccnc1 (centres undefined),9.6,i,i,-14.9*,-11.4,i
Cc1ccccc1C(=O)N1CCN(c2ccc(NC(=O)c3ccc4c(c3)OCCO4)cc2)CC1,1.4,25*,i,i,3.2,i
CCOc1ccccc1C1c2[nH]c3ccccc3c2C[C@H]2C(=O)N(C3CC3)CC(=O)N12 (some centres undefined),12.2,i,i,i,-2.3,i
CC1(c2ccccc2)NC(=O)N(CC(=O)NCCN2C(=O)S/C(=C\c3cccnc3)C2=O)C1=O (centres undefined),2.3,·,·,i,-7.6,·
O=C1C(=NO)CC(c2ccccc2)N1c1ccccc1 (centres undefined),-3.1,·,·,i,3.2,·
O=C(NCc1ccccc1)c1ccc2c(=O)[nH]c3c(C(=O)NCC4CCCO4)sc(=S)n3c2c1 (centres undefined),-5.7,i,i,i,-1.3,i
COc1ccc(C(=O)C[n+]2cccc3cc(OC)ccc32)cc1,1.7,i,i,i,-2.7,i
Cc1cc(=O)[nH]c(SCC(=O)Nc2ccc(Br)cc2)c1C#N,2.4,100*,i,i,-8.8,i
CCCCc1ccc(C2C(C#N)=C(N)SC(N)=C2C#N)s1,·,100*,i,·,·,i
Clc1ccc(SCc2nc3ccccc3[nH]2)cc1,4.6,i,i,i,-2.4,i
O=C(NCc1ccccc1CN1CCCC1)c1cc2ccccc2o1,0.3,·,·,i,3.6,·
O=c1c(Cc2ccc(Cl)cc2Cl)c(O)ccn1Cc1ccc(Cl)cc1,-9.7,100*,i,i,7.2,i
O=C(NCCCN1CCOCC1)c1cc(-c2ccccc2)nc2ccccc12,-4.8,i,i,i,3.2,i
SMILES,PKA-R2B activ,TMEM16A inh,CHT PAM,TMEM16A act,PKA-R1A act,CHT inh
CCOC(=O)c1sc2ncnc(N3CCN(c4ccc(OC)cc4)CC3)c2c1C,4.7,i,i,i,7.0,i
O=C(/C=C/c1ccc(O)c(O)c1)OCCc1ccccc1,-11.6,100*,i,i,-7.2,i
Cc1cccc(N2CCN(C(=O)C3CCN(S(=O)(=O)c4c(C)noc4C)CC3)CC2)c1C,0.1,i,i,i,4.2,i
CCOc1ccc(C2C(C#N)=C(N)SC(N)=C2C#N)c(OCC)c1,-7.6,i,i,i,-5.4,i
CC1CCCCC12NC(=O)N(CC(=O)OCc1cccc(F)c1)C2=O (centres undefined),-4.8,·,·,-19.6*,-1.4,·
COc1ccccc1C(CCNCc1ccc(N(C)C)cc1)c1ccc(OC(C)C)cc1 (centres undefined),10.3,i,8.69*,i,-6.3,i
Cc1ccc(C)c(C(=O)COC(=O)CN2C(=O)C3C4CCC(C4)C3C2=O)c1 (centres undefined),-1.0,i,i,i,-0.9,i
CCCN(CCC)S(=O)(=O)c1ccc(C(=O)Nc2nnc(-c3cc(OC)cc(OC)c3)o2)cc1,2.8,100*,i,i,6.7,i
Cc1ccc(S(=O)(=O)c2c(C)nn(C(C)(C)C)c2OC(=O)C2CCCC2)cc1,0.8,25*,i,i,2.8,i
CS/C(=N\S(=O)(=O)c1cccs1)NC(=O)CSc1nc2ccccc2s1,-5.9,100*,i,i,-5.9,i
CSCC[C@H](NC(=O)[C@H]1CC[C@H](CNC(=O)[C@@H](N)Cc2ccccc2)CC1)C(=O)O,4.0,i,i,·,15.2,i
N/C(=N\OC(=O)c1ccc(Cl)cc1Cl)c1ccncc1,-3.0,i,i,i,5.9,i
Cc1[nH]c2ccccc2c1C(=O)CN1CCN(c2ccc(Cl)cc2)CC1,-2.5,i,i,i,2.5,i
O=c1c2cc(Cl)ccc2nc(-c2ccccc2)n1O,-2.7,i,i,i,10.2,i
Clc1ccc(/C=N/Nc2ncnc3nc[nH]c23)cc1,0.5,i,i,i,-4.3,i
CCCN(CCC)S(=O)(=O)c1ccc(C(=O)Nc2nnc(-c3cccc(OC)c3)o2)cc1,-1.0,25*,i,i,8.7,i
COc1ccc(-c2csc(/C(C#N)=C\c3ccc(O)c([N+](=O)[O-])c3)n2)cc1OC,5.4,100*,i,i,-9.3,i
CCOC(=O)C1CCCN(C(=O)N2CCOCC2)C1 (centres undefined),5.5,25*,i,i,-1.0,i
